# According to PMC7862700, “An all-to-all approach to the identification of sequence-specific readers for epigenetic DNA modifications on cytosine”:
# Assays:
# Test in all cases: DAPPL (digital affinity profiling via proximity ligation, sequencing); 10 mM Tris-HCl pH 7.5, 50 mM NaCl, 1 mM DTT, 4% glycerol, room temperature, 30 min; GST-TFs on glutathione beads, 16-mer random dsDNA library, 0.1% formaldehyde crosslink after washing; high values mean tight binding
# Settings in all cases: protein: recombinant; tags: N-terminal GST; dsDNA, one strand shown
# ETV5 = ETV5 (Homo sapiens, UniProt P41161 1-510)
# Outline: (§1)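 Binding signal is defined as a hexamer's read frequency for one factor over its frequency for the tag-only sample. To obtain reads, GST-fused human transcription factors were expressed in yeast, captured on glutathione beads, barcoded with DNA and pooled with that sample. Pools met 200 nmole of a 16-mer random double-stranded DNA library in Tris/NaCl/DTT/glycerol buffer for 30 min at room temperature before washing, 0.1% formaldehyde crosslinking, proximity ligation (BsaI/T4 ligase, 1 h, 37 °C), PCR and Illumina NextSeq500 sequencing.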
# SPIC = molecular target: T1, SPIC (Homo sapiens, UniProt Q8N5J4 1-248)
# T1 sequence: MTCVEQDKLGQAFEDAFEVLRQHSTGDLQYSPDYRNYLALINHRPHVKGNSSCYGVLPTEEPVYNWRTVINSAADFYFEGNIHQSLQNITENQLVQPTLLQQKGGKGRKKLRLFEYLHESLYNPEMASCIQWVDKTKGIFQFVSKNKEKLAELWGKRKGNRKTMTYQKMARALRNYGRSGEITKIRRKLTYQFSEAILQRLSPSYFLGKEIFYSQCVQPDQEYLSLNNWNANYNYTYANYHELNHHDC
# Outline: as §1
# ELF4 = ELF4 (Homo sapiens, UniProt Q99607 1-663)
# Outline: as §1
# ETV1 = ETV1 (Homo sapiens, UniProt P50549 1-477)
# Outline: as §1
# ERF = molecular target: T2, ERF (Homo sapiens, UniProt P50548 1-548)
# T2 sequence: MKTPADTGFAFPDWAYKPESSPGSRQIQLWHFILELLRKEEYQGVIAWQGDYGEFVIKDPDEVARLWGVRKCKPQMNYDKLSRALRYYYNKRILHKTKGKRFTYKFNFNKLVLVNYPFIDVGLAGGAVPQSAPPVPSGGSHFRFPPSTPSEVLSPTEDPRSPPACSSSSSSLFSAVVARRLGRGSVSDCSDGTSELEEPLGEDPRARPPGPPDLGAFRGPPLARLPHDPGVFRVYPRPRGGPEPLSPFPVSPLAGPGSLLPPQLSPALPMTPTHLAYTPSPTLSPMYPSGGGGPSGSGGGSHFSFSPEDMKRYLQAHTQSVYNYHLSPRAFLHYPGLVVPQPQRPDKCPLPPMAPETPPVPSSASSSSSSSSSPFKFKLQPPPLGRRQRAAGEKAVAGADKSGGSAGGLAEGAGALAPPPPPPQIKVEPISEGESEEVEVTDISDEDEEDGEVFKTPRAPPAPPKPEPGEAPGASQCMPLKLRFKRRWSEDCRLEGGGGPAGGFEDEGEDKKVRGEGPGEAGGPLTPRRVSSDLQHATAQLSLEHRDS
# Outline: as §1
# ETV3L = molecular target: T3, ETV3L (Homo sapiens, UniProt Q6ZN32 1-361)
# T3 sequence: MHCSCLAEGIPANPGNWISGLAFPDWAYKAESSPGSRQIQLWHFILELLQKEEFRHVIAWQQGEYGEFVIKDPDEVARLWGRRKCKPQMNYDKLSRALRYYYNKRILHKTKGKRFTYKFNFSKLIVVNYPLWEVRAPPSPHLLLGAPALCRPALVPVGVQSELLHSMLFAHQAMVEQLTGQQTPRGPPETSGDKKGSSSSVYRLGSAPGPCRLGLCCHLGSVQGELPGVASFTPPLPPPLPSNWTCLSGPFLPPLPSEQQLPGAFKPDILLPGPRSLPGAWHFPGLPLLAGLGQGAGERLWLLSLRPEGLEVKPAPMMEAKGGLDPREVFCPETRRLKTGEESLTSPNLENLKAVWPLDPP
# Outline: as §1
# ETS2 = molecular target: T4, ETS2 (Homo sapiens, UniProt P15036 1-469)
# T4 sequence: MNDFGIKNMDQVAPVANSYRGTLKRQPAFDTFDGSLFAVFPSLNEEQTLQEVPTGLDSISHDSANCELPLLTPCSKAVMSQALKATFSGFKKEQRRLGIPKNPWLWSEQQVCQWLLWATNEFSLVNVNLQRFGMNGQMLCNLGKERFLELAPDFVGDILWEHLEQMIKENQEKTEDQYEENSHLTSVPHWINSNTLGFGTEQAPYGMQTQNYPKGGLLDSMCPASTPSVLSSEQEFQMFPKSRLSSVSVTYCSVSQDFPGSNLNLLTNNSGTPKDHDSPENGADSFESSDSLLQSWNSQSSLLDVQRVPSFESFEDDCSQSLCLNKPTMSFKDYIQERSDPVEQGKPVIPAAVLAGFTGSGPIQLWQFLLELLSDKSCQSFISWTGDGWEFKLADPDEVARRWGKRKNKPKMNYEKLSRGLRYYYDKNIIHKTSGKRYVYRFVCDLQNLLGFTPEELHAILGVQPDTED
# Outline: as §1
# SPDEF = molecular target: T5, SPDEF (Homo sapiens, UniProt O95238 1-335)
# T5 sequence: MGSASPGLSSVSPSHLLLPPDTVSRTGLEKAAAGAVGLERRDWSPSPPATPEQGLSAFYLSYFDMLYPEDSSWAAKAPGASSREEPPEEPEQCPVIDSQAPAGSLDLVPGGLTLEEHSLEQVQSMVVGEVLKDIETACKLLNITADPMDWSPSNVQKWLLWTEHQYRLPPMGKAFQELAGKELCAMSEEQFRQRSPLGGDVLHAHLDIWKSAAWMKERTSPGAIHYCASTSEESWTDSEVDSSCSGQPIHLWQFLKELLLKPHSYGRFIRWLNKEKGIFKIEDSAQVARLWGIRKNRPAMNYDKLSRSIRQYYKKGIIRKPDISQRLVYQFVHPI
# Outline: as §1
# ETV3 = molecular target: T6, ETV3 (Homo sapiens, UniProt P41162-2 1-143)
# T6 sequence: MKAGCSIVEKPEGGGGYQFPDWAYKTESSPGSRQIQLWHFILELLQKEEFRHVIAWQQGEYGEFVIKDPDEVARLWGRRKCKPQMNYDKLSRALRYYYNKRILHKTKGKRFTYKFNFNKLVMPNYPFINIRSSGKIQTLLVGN
# Outline: as §1
# ETV6 = ETV6 (Homo sapiens, UniProt P41212 1-452)
# Outline: as §1
# Chain of ETV1 (P50549 whole entry): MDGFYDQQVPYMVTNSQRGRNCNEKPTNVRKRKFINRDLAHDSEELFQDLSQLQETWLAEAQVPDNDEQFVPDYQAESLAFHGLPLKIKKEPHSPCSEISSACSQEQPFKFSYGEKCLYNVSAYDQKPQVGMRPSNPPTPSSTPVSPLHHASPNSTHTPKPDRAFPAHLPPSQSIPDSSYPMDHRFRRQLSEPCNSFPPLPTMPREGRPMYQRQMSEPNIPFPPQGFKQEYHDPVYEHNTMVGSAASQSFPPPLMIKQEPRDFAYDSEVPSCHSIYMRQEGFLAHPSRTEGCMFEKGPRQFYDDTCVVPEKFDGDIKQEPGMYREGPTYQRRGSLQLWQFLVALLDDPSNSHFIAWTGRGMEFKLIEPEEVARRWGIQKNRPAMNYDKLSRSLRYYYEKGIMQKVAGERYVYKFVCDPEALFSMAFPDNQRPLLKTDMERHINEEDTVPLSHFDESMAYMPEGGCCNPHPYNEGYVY
# Chain of ELF4 (Q99607 whole entry): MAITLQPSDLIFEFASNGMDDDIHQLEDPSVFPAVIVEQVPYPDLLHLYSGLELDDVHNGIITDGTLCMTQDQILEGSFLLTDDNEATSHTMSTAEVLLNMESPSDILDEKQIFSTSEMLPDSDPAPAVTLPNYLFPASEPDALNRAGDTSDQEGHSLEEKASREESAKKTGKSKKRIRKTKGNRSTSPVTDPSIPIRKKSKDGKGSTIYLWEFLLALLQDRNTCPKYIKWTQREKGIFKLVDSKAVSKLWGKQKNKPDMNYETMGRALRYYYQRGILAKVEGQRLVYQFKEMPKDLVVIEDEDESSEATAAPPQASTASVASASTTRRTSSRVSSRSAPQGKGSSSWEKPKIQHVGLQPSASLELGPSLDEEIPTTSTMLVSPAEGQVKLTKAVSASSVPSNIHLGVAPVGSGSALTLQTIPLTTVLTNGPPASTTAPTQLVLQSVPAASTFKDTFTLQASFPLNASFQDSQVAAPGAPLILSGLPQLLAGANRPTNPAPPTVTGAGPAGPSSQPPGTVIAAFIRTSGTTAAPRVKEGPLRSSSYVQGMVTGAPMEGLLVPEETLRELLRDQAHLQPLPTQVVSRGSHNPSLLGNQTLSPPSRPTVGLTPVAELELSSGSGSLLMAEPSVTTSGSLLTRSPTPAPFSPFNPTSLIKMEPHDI
# Chain of ETV5 (P41161 whole entry, the tested form may be a part): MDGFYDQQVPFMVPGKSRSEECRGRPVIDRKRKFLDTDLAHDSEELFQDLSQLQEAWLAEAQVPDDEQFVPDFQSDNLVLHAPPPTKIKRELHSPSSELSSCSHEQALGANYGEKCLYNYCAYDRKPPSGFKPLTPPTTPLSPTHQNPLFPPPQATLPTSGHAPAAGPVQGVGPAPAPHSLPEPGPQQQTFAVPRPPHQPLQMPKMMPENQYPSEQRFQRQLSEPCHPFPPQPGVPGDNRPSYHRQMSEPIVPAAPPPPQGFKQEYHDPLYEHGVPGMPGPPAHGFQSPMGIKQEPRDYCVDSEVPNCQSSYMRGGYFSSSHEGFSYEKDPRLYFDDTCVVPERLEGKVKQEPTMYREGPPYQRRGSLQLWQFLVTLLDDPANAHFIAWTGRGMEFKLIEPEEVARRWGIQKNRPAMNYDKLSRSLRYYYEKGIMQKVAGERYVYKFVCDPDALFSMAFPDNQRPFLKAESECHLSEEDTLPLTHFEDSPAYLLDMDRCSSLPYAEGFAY
# Chain of ETV6 (P41212 whole entry): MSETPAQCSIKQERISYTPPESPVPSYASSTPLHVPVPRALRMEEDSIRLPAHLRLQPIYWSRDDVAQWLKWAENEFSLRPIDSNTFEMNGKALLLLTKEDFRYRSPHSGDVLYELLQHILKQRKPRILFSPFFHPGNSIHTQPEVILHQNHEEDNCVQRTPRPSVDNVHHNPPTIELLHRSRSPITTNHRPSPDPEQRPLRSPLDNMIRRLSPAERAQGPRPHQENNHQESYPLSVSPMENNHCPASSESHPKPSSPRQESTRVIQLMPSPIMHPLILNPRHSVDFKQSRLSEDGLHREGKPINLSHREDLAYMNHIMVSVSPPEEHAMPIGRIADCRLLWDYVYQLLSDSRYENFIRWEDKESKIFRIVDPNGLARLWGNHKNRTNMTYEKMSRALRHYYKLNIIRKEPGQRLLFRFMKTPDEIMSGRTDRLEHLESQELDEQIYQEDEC
sequence,measurement,setting,value
CGATGT,binding signal,ETV5,"1.1 fold enrichment (6-mer frequency, TF over GST control)"
same,binding signal,SPIC,"1.07 fold enrichment (6-mer frequency, TF over GST control)"
same,binding signal,ELF4,"1.04 fold enrichment (6-mer frequency, TF over GST control)"
same,binding signal,ETV1,"1.1 fold enrichment (6-mer frequency, TF over GST control)"
same,binding signal,ERF,"1.16 fold enrichment (6-mer frequency, TF over GST control)"
same,binding signal,ETV3L,"1.09 fold enrichment (6-mer frequency, TF over GST control)"
same,binding signal,ETS2,"1.12 fold enrichment (6-mer frequency, TF over GST control)"
same,binding signal,SPDEF,"1.12 fold enrichment (6-mer frequency, TF over GST control)"
same,binding signal,ETV3,"1.19 fold enrichment (6-mer frequency, TF over GST control)"
same,binding signal,ETV6,"1.03 fold enrichment (6-mer frequency, TF over GST control)"
